Shown are actives, neighbours in structure and some others; about 3.9% of the full set was active somewhere.
BoNT A protease: BoNT/A light chain protease inhibitors, primary screen, biochemical, flow cytometry, MLPCN library | Botulinum neurotoxin type A light chain protease (Clostridium botulinum A str. ATCC 3502) | multiplex microsphere protease substrate cleavage | inhibition, % at 10 µM | 0.17% of 360,000 active; further: plate controls were buffer without enzyme for full effect and enzyme alone for no effect
DUSP3 inh: VHR1 phosphatase inhibitors, primary screen, biochemical, absorbance, uHTS. Dual specificity protein phosphatase 3 (Homo sapiens), P51452. recombinant VHR phosphatase, pNPP absorbance. inhibition, % at 13.3 µM. 0.52% of 290,000 active; in the data active means inhibition above about 50%
Target sequence (P51452 whole entry, looked up): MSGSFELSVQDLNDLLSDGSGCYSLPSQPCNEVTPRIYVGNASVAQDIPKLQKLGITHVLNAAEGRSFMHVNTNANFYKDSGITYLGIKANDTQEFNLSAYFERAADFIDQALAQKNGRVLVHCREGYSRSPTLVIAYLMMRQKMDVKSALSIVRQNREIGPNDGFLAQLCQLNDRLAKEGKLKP
BoNT-F LC inh: BoNT/F light chain protease inhibitors, primary screen, biochemical, flow cytometry, MLPCN library; Botulinum neurotoxin type F light chain protease (Clostridium botulinum); 0.22% of 360,000 active; Multiplex microsphere protease cleavage assay; inhibition, % at 10 µM; in the data active means inhibition above about 35%, passing the limit was not always enough; inconclusive means no clear call, values can overlap the other calls; further: plate controls were buffer without enzyme for full effect and enzyme alone for no effect
3CLpro inhibitor: SARS-CoV 3CLpro protease inhibitors, primary screen, biochemical, quenched FRET; Replicase polyprotein 1ab (Severe acute respiratory syndrome coronavirus), P0C6X7; recombinant SARS-CoV 3CLpro, quenched FRET peptide cleavage; inhibition, % at 6 µM; 0.14% of 290,000 active; AID 1706, 2009; in the data active means inhibition above about 12%
Anthrax LF prot: Bacillus anthracis LF protease inhibitors, primary screen, biochemical, multiplex microsphere, MLPCN library; inhibition, % at 10 µM; Lethal factor (Bacillus anthracis), P15917; 0.12% of 360,000 active; multiplex microsphere protease cleavage assay; further: plate controls were buffer without enzyme for full effect and enzyme alone for no effect
Bead autofluor: flagged as autofluorescent in microsphere protease counterscreen. 3.1% of 360,000 active. compound autofluorescence counterscreen, microsphere flow cytometry; active compounds read high. fluorescence intensity (concentration not given with the values); in the data active means fluorescence intensity above about 16000; inconclusive means no clear call, values can overlap the other calls
* marks the source's active call; other numbers are inactive results; ? = inconclusive; / = not tested or not shown. Unless noted, no stated cut-off is given here; in the data, active means inhibition above about 30%; inconclusive means no clear call, values can overlap the other calls; inactive means below that.

SMILES	BoNT A protease	DUSP3 inh	BoNT-F LC inh	3CLpro inhibitor	Anthrax LF prot	Bead autofluor
COc1ccc(C)cc1NC(C)C(=O)NC(=O)NC1CCCCC1 (configuration not stated)	0	/	-5	/	0	3900
O=[N+]([O-])c1cc(Cl)c(Cl)c(Cl)c1Cl	0	/	3	/	1	4107
O=C1CC(C(=O)N(c2ccc(F)cc2)C(C(=O)NC2CCCC2)c2ccccn2)CS1 (configuration not stated)	1	6	0	1	-1	22756*
CC1(C)C(=O)OC(C(=O)c2ccccc2)C(C)(C)C1=O (configuration not stated)	3	-7	3	-2	0	21463*
O=S(=O)(c1ccc(-c2cn3ccccc3n2)cc1)N1CCOCC1	-9	32	-10	-4	1	22528*
Cc1cc(Br)ccc1NC(=O)CSCc1c(C)noc1C	-4	/	-10	/	-3	7740
COc1cc(C(=O)NCCC(=O)NCc2cccs2)cc(OC)c1OC	0	/	-12	/	2	3898
Cc1cc(C(=O)Nc2nc3c(s2)CCCC3)cs1	-2	13	-4	0	-4	16226*
OC(c1ccc(F)cc1)c1nc(-c2cc3ccccc3o2)cs1 (configuration not stated)	0	/	-1	/	-3	4014
Cc1cc(C)n(-c2nncn2/N=C/c2ccccc2F)n1	1	36	-3	-2	1	3845
COc1ccc(N2CC(C(=O)NCCCN3CCOCC3)CC2=O)cc1 (configuration not stated)	0	19	2	-6	1	23842*
CCc1ccc(C(=O)C(C)OC(=O)c2nc3nc(C)cc(C)n3n2)cc1 (configuration not stated)	0	/	-5	/	0	4574
CCC(=O)OCCNc1cc(Sc2nc3ccccc3s2)c2nonc2c1[N+](=O)[O-]	?	27	11	2	17	15341
Cc1ccc(-n2ncc3c(N4CCC(C(N)=O)CC4)ncnc32)c(C)c1	0	16	0	-1	2	23419*
c1ccn2c(c1)nc1c2nc2ccccn21	-2	-25	-2	1	1	21237*
CCOC(=O)c1ccc(NC(=O)c2ncn3c2C(=O)N[C@H](C)C3)cc1	0	/	2	/	-4	2850
COc1cccc(/C=N/n2c(N)c(S(=O)(=O)c3cccs3)c3nc4ccccc4nc32)c1OC	-2	-1	-6	6	-1	16852*
CC1CCCN(S(=O)(=O)c2ccc(S(=O)(=O)N3CCCN(Cc4ccccc4)C3)cc2)C1 (configuration not stated)	1	52*	5	/	-5	10633
CCc1c(C)c2ccc(O)c(CN(C)C)c2oc1=O	2	4	1	-2	0	22113*
COC(=O)c1ccc(OCC2NCCc3cc(OC)c(OC)cc32)cc1 (configuration not stated)	-3	56*	-1	1	1	7002
O=C(CCNC(=O)C1CCN(S(=O)(=O)c2ccccc2)CC1)Nc1ccccc1	0	39	4	0	-2	6090
O=C(CCn1cnc(-c2ccccc2)c1-c1ccccc1)N/N=C/c1ccccc1O	0	34	-2	6	0	2587
CN(C)CCCNS(=O)(=O)c1cc(Cl)ccc1Cl	?	22	-3	-5	0	20853*
Cn1nc(-c2ccccc2)c(C(O)c2ccc(Cl)cc2)c1Cl (configuration not stated)	-1	0	-2	7	-1	24423*
CCCCc1nc2ccccc2c(=O)n1-c1ccc(Cl)cc1[N+](=O)[O-]	?	0	-1	-5	0	22486*
SMILES	BoNT A protease	DUSP3 inh	BoNT-F LC inh	3CLpro inhibitor	Anthrax LF prot	Bead autofluor
CCn1cc(C(=O)O)c(=O)c2cc(S(=O)(=O)N3CCCCCC3)ccc21	0	15	2	6	2	4046
CN(C(=O)COC(=O)CCCN1C(=O)c2cccc3cccc(c23)C1=O)C1CCS(=O)(=O)C1 (configuration not stated)	2	/	7	/	2	6082
CCOC(=O)C1=CC[C@H]2c3c(c4ccccc4n3C)C(=O)C1N2C(=O)OC(C)(C)C	0	/	0	/	0	3844
COc1ccc(C2=NOC(C(=O)NC(C)C)C2)cc1 (configuration not stated)	-1	34	-13	-3	2	12116
COc1ccc(N2CCN(C(=O)CSc3nnc4c(C)cc5cc(C)ccc5n34)CC2)cc1	-1	26	-4	6	-1	23987*
Cc1ccc(-c2noc(CN(C(=O)C(c3ccccc3)c3ccccc3)C(C)C)n2)cc1	-2	29	-7	5	-4	23813*
COc1ccc2nc(NC(=O)CSc3nnnn3C)sc2c1	0	7	3	-1	2	3103
CN1CCc2c(sc3c2C(=O)NC(c2cn(Cc4ccccc4)c4ccccc24)N3)C1 (configuration not stated)	11	5	-11	-3	16	20205*
Oc1ccc(C[C@H]2CNC(=S)N2CC2CCCN2C[C@H](Cc2ccccc2)N2C[C@H](Cc3ccc(O)cc3)N(CC3CCCCC3)C2=S)cc1 (some centres not stated)	0	/	-5	/	-3	5949
Cc1oc(-c2ccc(Cl)cc2)nc1CN1CCC(C(=O)NCc2cccnc2)CC1	-2	10	-6	3	-2	16967*
CSc1nnc(-c2cnccn2)n1C	-1	4	-5	-1	0	23864*
Cc1cnc(NC(=O)C(C)N2C(=O)C3CC=CCC3C2=O)s1 (configuration not stated)	-3	-8	-4	-3	-2	17257*
Cc1c(NC(=O)c2cnc(Cl)c(Cl)c2)c(=O)n(-c2ccccc2)n1C	-6	44	-15	-1	-4	3785
C=CCn1c(O)c(C(CC)=Nc2ccccc2NC(C)=O)c(=O)[nH]c1=O	0	6	-5	-4	5	8842
CC(C)(C)CNC(=O)c1cccc2c1C(=O)c1ccc(N3CCCC3)cc1S2(=O)=O	4	/	0	/	5	4481
COc1ccc(C(=O)NCc2cccnc2)cc1OC	1	-3	-2	-1	0	22834*
COc1ccccc1OCc1nnc(SCC(=O)N2CCCCC2)o1	-1	11	3	-4	-1	5499
CC(=S)/C=C1\Sc2ccccc2N1C	23	24	-23	1	14	8054
Fc1ccc(NC(=S)N/N=C/c2cccc(Br)c2)c(F)c1	?	14	-4	1	0	20663*

Screens from PubChem BioAssay.
